Data as given in PubChem BioAssay (NCATS).
Inconclusive results are not listed. Active and inactive are the calls of the source. The call rests on the fitted dose curve; in most records, active means well fitted curve in the direction sought with a large enough effect; inconclusive means small, poorly fitted or top-dose-only effect, or another doubt; inactive means no such curve, though single readings can be large; an effect the other way counts as inactive or inconclusive.

Tests used:
[1] = qHTS for Inhibitors of Plasmodium falciparum (DD2) proliferation (AID 504314); further: potency means the concentration at half of the fitted maximal effect;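 on activity, negative = inhibition: parasite DNA measured by SYBR Green fluorescence after red cell lysis; plate controls were DMSO vehicle for no effect and artemisinin wells for full effect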
In short: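 Erythrocytes infected with P. falciparum (0.3% parasitemia, 2.5% hematocrit final) were incubated with compounds for 72 h at 37C, 5% CO2. Parasite DNA was detected by SYBR Green I fluorescence after saponin/Triton lysis, normalized to artemisinin (0.29 uM) and DMSO controls.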

[2] = qHTS for Inhibitors of Plasmodium falciparum (GB4) proliferation (AID 504315); further: nearly all actives have a fitted effect of over 50% in size; further: potency means the concentration at half of the fitted maximal effect
In short: (§1)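 Erythrocytes infected with P. falciparum line (0.3% parasitemia, 2.5% hematocrit final) incubated with compounds 72 h at 37 °C, 5% CO2; SYBR Green lysis buffer added, fluorescence read next day. Normalized to 0.29 uM artemisinin and DMSO.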

[3] = qHTS for Inhibitors of Plasmodium falciparum (7G8) proliferation (AID 504316); further: nearly all actives have a fitted effect of over 65% in size; further: potency means the concentration at half of the fitted maximal effect
In short: as §1

[4] = qHTS for Inhibitors of Plasmodium falciparum (HB3) proliferation (AID 504318);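 further: 0% = DMSO vehicle and -100% = artemisinin control; nearly all actives have a fitted effect of over 60% in size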
In short: as §1

[5] = qHTS for Inhibitors of Plasmodium falciparum (CP250) proliferation (AID 504320);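 further: plate controls were DMSO vehicle for no effect and 0.29 µM artemisinin control for full effect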
In short: as §1

CCCC[C@]12Cc3ccccc3[C@H](O1)c1c(cc(-c3ccccc3)oc1=O)O2
active: Potency [1] 1.69 µM | Potency [2] 1.69 µM | Potency [3] 1.9 µM

COC(=O)CCC(=O)OC1(C)C(=O)C=C2C=C(C3CC3)N(Cc3ccc4c(c3)OCO4)C=C2C1=O (configuration not stated)
inactive: activity, negative = inhibition [1] -0.0348% [at 1.12 µM] | Potency [2] | Potency [3] | Potency [4] | Potency [5]

CC#CCN1C(=O)NC(c2ccccc2)C(C(=O)OC)=C1C (configuration not stated)
inactive: Potency [1] | Potency [2] | Potency [3] | Potency [4] | Potency [5]

C=CCOC(=O)C(C(C)=O)[C@@H](NC(=O)OC)c1ccco1 (some centres not stated)
inactive: Potency [1] | Potency [2] | Potency [3] | Potency [4] | Potency [5]

COC(=O)CC=C[C@H](C)[C@@H](OCc1ccccc1Br)C(C)C
inactive: Potency [1] | Potency [2] | Potency [3] | Potency [4] | Potency [5]

COc1ccc([C@]23Cc4c(ccc5ccccc45)[C@H](O2)c2c(cc(-c4ccccc4)oc2=O)O3)cc1
inactive: Potency [1] | Potency [2] | Potency [3] | Potency [4] | Potency [5]

COc1ccc2c(c1)O[C@@H](c1ccc3c(c1)OCO3)[C@H](OC(=O)Nc1ccc(OC(F)F)cc1)C2=O
inactive: Potency [1] | Potency [2] | Potency [3] | Potency [4] | Potency [5]

COC(=O)N[C@@H](C=Cc1ccco1)[C@]1(C(=O)OC)CCCC1=O
inactive: Potency [1] | Potency [2] | Potency [3] | Potency [4] | Potency [5]

C=CC1=C2C=C(C3CC3)N(C3CCCC3)C=C2C(=O)C(C)(OC(=O)c2ccco2)C1=O (configuration not stated)
inactive: Potency [1] | Potency [2] | Potency [3] | Potency [4] | Potency [5]

COC(=O)N1C(C)=Cc2ccccc2C1CC(C)=CC(C)=O (configuration not stated)
inactive: Potency [1] | Potency [2] | Potency [3] | Potency [4]

COC(=O)CC1c2ccccc2C(Cc2ccc(OC)cc2)C(C)N1C(=O)OC (configuration not stated)
inactive: Potency [1] | Potency [2] | Potency [3] | Potency [4] | Potency [5]

COC(=O)CCC(=O)OC1(C)C(=O)C2=COC(c3ccc(OC)cc3)=CC2=C(Br)C1=O (configuration not stated)
inactive: Potency [1] | Potency [2] | Potency [3] | Potency [4] | Potency [5]

COC1=C[C@H](C(=O)NCc2ccc(OC)cc2)C(C)C(c2ccccc2)CC1=O (some centres not stated)
inactive: Potency [1] | Potency [2] | Potency [3] | Potency [4] | Potency [5]
